Reference: the supplement of paper PMC6555819

test system: LXRa homodimer (NR concentration 270 nM); assay: PBM binding z-score (relative to random genomic background probes); higher = stronger binding; sequences stand for … in GC…GCGATTGACAGCGTAGAATGAAGG
Outline: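 Ligand-free nuclear receptor dimers were bound for 1 h to custom Agilent 4×180K protein-binding microarrays. Detection used antibodies against each partner (one per run). Binding z-scores rest on regression-normalized fluorescence, with random background probes as the reference.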

Row | Sequence | PBM binding z-score
1 | AATACAGGGTCACTAGGCCAGAGTGGGTACGAAT | 0.964
2 | CCTCGGAGGACACCAGGAGGTCAGAGCTGCCAGA | 0.739
3 | CGAACTAGGTCAAAGGATAGTGAAAGGCGACGTA | -0.4
4 | TAGCCTAGGTCAAGCGGGCCAGTATAGTGTCGGC | 0.0899
5 | ATATGTAGGTTAGAGTCATTCAGAAAGTAGGGAA | 0.277
6 | CGAACTAGGTCACCAGGACAGTTAAGAGGTTGGA | 0.241
7 | ATTTGTAGGTTATCGGGTCATTCAGTTTGCGCAT | 3.03
8 | CGAACTAGGTCAATGGACAGTGAAAGGCGACGTA | -0.266
9 | CGAACTAGGTCAAAGGACTGTGAAAGGCGACGTA | -0.238
10 | CCTTCTGGGCCATTCAGAGGTCATTGATCATATG | 6.84
11 | CGAACTAGGTCACCATGACAGTGAAGAGGTTGGA | -0.254
12 | CGAACTAGGTCACCAGGTCAGTGAAGAGGTTGGA | 0.525
13 | GCTGCTAGGTCAGGATGGTCAGCTAACGGGTACG | -0.251
14 | CGAACTAGGTCAAAGGACAGTGATAGGCGACGTA | 0.0431
15 | CCTACTGGGCCATCAGGTGATTGATATCAACGTT | -0.341
16 | ATATGTATGTTAGGGTCATTCAGAAAGTAGGGAA | 1.34
17 | CGTCCAAGGTCAATGCTAGGCCAGTGAAAGCATT | 0.299
18 | ATATGTTGGTTAGGGTCATTCAGAAAGTAGGGAA | 1.67
19 | CGAGCTAGGTCAAAGGACAGTGAAAGGCGACGTA | -0.157
20 | GATACAGGGGCAAGGCCAGAGTACGCGTATTGAT | -0.13

Row | Sequence | PBM binding z-score
21 | CGAACTAGGTCACCAAGACAGTGAAGAGGTTGGA | -0.0683
22 | ATATGTAGGTTAGGGTCATTAAGAAAGTAGGGAA | 1.04
23 | TTACCAAGGTGAAAGGTCGTTGAAGCACGCCTTG | 0.16
24 | CGTCCGAGGTCAAAGGTCAGTGAAGAGATGACGG | 3.51
25 | AATACAGGATCACTAGGCCAGAGTAGGTACGAAT | -0.28
26 | ATATGTAGGTTAGGGTCATTCAAAAAGTAGGGAA | 1.57
27 | CGTCTAAGGTCAAGGTCAGTGAAAGAGACTCGAA | 1.33
28 | CGAACTAAGTCATCCAGGACAGTGAATACATTGA | 0.135
29 | CAAACTAGGTCACAGAGGTCAAACTCCGTGCGTA | 8.67
30 | CGTCCAAGGTCAGATAGGTCAGTGAATGCCGAGT | 1.77
31 | CAAACTAGGTCACGAAAGGTCAACGTCGAATGAC | 7.42
32 | CCTACAGGGCCAAAGGTCATTGATTCCAATGCTC | 4.04
33 | CGAACTAGGTAACCAGGACAGTGAAGAGGTTGGA | -0.222
34 | GATACAAGGTCAGCTAGAGGCCAGAGTATGGAAA | 0.325
35 | CCTACTGGGGCACGAAAGGTCATTGATTCAGTGA | 4.81
36 | GCATATAGGTAATTCAAGGTGAAAGTCCGATTGT | 0.799
37 | ACTCGGAGGACAAATGTCAGAGCTACGCCAGTGA | -0.289
38 | TCTCGGAGGACACGAAAGGTCAGAACTCGACATC | 3.3
39 | TAGCATAGGTCATGCGGGCCAGTATAGTGTCGGC | 0.874
